Compound activity as filed in PubChem BioAssay.
HSF1 inh: HSF1 inhibitors in luciferase reporter cells, primary screen, cell-based, NIH3T3, luminescence | NIH3T3-HGL HSE-luciferase, MG132-induced, luminescence 8 h; active compounds read low | activity change, negative = inhibition, % at 7.5 µM (by protocol) | actives 0.77% (n = 300,000);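 active means more than half of replicate wells show activity change below -50%, luminescence cut by over half; inconclusive means some wells, but at most half, below -50%; inactive means no replicate well below -50%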;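 further: luciferase reports HSF-1 transcriptional activity via heat shock element; 0% = median of DMSO wells and -100% = zero luminescence signal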
HSF-1 act: HSF-1 activators, primary screen, NIH3T3-HGL cells, MG132 stress, luminescence, single point. NIH3T3-HGL HSF-1 luciferase reporter, 8 h; 100% = twice DMSO control signal. activation, % at 9 µM. actives 1.7% (n = 300,000);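 active means mean replicate activation of at least 50% with a set share of replicates each reaching 50%; inconclusive means only one of those two conditions met; inactive means mean below 50% and too few replicates reaching it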;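 further: 0% = median of the neutral control wells and 100% = twice that signal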
esBAF inh: Bmi1 luciferase reporter increase in mESCs, primary screen, esBAF inhibitor project, mouse ES cells, Bmi1 luciferase knock-in, single point; 24 h; 100% = twice the neutral-well signal; reporter increase, % at 12.5 µM; actives 2% (n = 350,000); AID 602393, 2012; in the data active means activation above about 40%; inconclusive means no clear call, values can overlap the other calls;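 further: 0% = median of the plate's neutral control wells and 100% = double that signal; a rise in the Bmi1 reporter signal indicates esBAF inhibition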
Vif inh: HIV Vif self-association inhibitors, primary screen, imaging, HEK293T, single point; HEK293T cells, Vif self-association by quenched fluorescence, 24 h; inhibition, % at 7.49 µM; AID 602346, 2012; actives 0.35% (n = 340,000); in the data active means inhibition above about 50%, passing the limit was not always enough; inconclusive means no clear call, values can overlap the other calls; inactive means below about 31%
Numbers without * were called inactive; ? = inconclusive; . = no result shown. This is a sample that favours compounds with a hit; in the whole collection about 3.4% have one here.

SMILES	HSF1 inh	HSF-1 act	esBAF inh	Vif inh
CCOC(=O)C1=C(C)NC(=O)NC1c1ccc2c(c1)OCO2 (configuration not stated)	2	4	-3	.
O=C(Nc1ccc2c(c1)OCO2)Nc1ccc2c(c1)OCO2	16	18	.	-2
c1ccc(-n2nnnc2-n2nnc3ccccc32)cc1	-2	-6	-3	3
CC(=O)Oc1ccc(C(=O)Nc2ccc(C3(C#N)CCCC3)cc2)cc1	-8	-29	51*	-10
Cc1nc(SCc2ccc(OCCC(C)C)cc2)n[nH]1	19	39	45*	-10
COc1cccc(C(C)(O)c2nc(-c3ccccc3OC)cs2)c1 (configuration not stated)	.	.	1	57*
S=c1[nH]nc(-c2ccncc2)n1/N=C/C=C/c1ccccc1	6	4	.	-1
C[C@@H]1CN([C@H](C)CO)S(=O)(=O)c2ccc(-c3cccc(C(=O)N(C)C)c3)cc2O[C@H]1CN(C)C	.	.	-4	.
COc1ccc(/C=c2\s/c(=C\C(=O)C(C)(C)C)[nH]c2=O)cc1O	45	64*	8	-4
C[C@H](NC(=O)[C@H]1[C@H](CO)[C@H]2Cn3c(cccc3=O)[C@@H]1N2CCC(F)(F)F)c1ccccc1	.	.	-3	.
COc1ccc(C2=Nn3c(nnc3-c3ccc(OC)cc3)SC2)cc1	-20	-18	-1	66*
CCC1CCCCN1CCCNC(=O)CSc1nc2nc(C)c(Cc3ccc(C)cc3)c(C)n2n1 (configuration not stated)	-66*	-75	3	4
c1ccc(C2Nc3ccccc3-c3nc4ccccc4n32)nc1 (configuration not stated)	22	33	.	-1
CC=Cc1ccc2n(c1=O)C[C@@H]1[C@@H](CO)[C@H](C(=O)NCCc3ccncc3)N[C@H]21 (mixture of isomers)	.	.	3	.
COc1cccc(NC(=O)C[C@H]2CC[C@@H]3[C@@H](COc4ccc(NC(=O)C5CCCCC5)cc4C(=O)N3C)O2)c1	.	.	2	.
Fc1ccc(N/N=C/c2ccncc2)c(F)c1	9	43	.	-1
Nc1cccc2cc(-c3ccccc3)oc12	.	.	91*	-8
CCCCc1ccc(NC(=O)C2CCCO2)cc1 (configuration not stated)	19	63*	20	5
CCOc1ccc(NC(=O)Cn2ncc3ccccc32)cc1	8	14	51*	-2
CCOC(=O)C(C)(C)N(Cc1ccc(Cl)cc1)S(=O)(=O)c1ccc(Cl)c([N+](=O)[O-])c1	33	66*	.	.
CN(C)S(=O)(=O)Oc1ccsc1C(=O)Nc1cccc(Cl)c1	-1	12	6	-15
O=S(=O)(/N=C(/Nc1cccc2ccccc12)c1ccccc1)c1ccccc1	21	41	7	1
O=[N+]([O-])c1c(Nc2ccc(O)cc2)cc(Cl)c2nonc12	122	132*	-1	-1
CN(C)C(=O)[C@@H]1[C@@H](CO)[C@@H]2Cn3c(ccc(-c4ccncc4)c3=O)[C@@H]2N1Cc1ccccc1	.	.	5	.
Cc1ccnc(NC(=O)c2ccc([N+](=O)[O-])s2)c1	48	70*	29	-12
SMILES	HSF1 inh	HSF-1 act	esBAF inh	Vif inh
C#CCN1C(=O)S/C(=C/C=C/c2ccc(N(C)C)cc2)C1=O	.	.	79*	87*
O=C(C[C@H]1C[C@H]2c3cc(NS(=O)(=O)c4ccc(F)cc4)ccc3O[C@H]2[C@H](CO)O1)NC1CCCCC1	.	.	17	.
Nc1ccc(-c2cc(N)n(-c3ccccc3)n2)cc1	-2	-12	32	8
O=C(Nc1ccccc1F)Nc1ccccc1F	20	41	56*	-4
COc1ccccc1-c1cnc2c(c1)C(=O)N([C@@H](C)CO)C[C@@H](C)[C@@H](CN(C)Cc1cccnc1)O2	.	.	-1	.
C/C=C/c1cnc2c(c1)C(=O)N([C@@H](C)CO)C[C@@H](C)[C@@H](CN(C)C(=O)C1CCCCC1)O2	.	.	4	.
O=C(COC(=O)c1ccccc1NC(=O)c1ccco1)NCCC1=CCCCC1	21	35	63*	14
CC1=NN(c2ccccc2)C(=O)/C1=C\C=C\c1ccccc1	68	98*	.	10
CC(C)(C)NC(=O)NC(=O)COC(=O)c1c(F)cccc1Cl	20	27	50*	-9
CC(C)Cn1cnc2c(SCc3ccccc3Cl)nc(N)nc21	.	.	55*	-3
CCN(CC)C(=O)CSc1nc2ccc(NC(=O)CSc3nnc(N)s3)cc2s1	-15	2	-22	.
CC1=C(C(N)=O)C(c2cccnc2)n2nc(-c3cccc(Cl)c3)nc2N1 (configuration not stated)	-2	1	-5	4
COc1ccc(/C=C/C(=O)Oc2ccc(/C=N\NC(=O)c3ccc(F)cc3)cc2)cc1	-3	-7	.	2
O=C(Nc1cc2c(cc1Cl)OCCCO2)c1ccccc1	6	34	57*	-8
CO[C@@H]1CN(C)C(=O)c2cc(NS(=O)(=O)c3ccc(F)cc3)ccc2OC[C@H](C)NC[C@H]1C	.	.	0	.
CCCCCOc1ccc(CSc2n[nH]c(C)n2)cc1	32	49	.	-8
Cc1cc(Nc2ccc3c(c2)OCCO3)c2cc(Cl)ccc2n1	-58*	-58	.	-1
CCNC(=O)C[C@H]1CC[C@@H]2[C@H](COc3ccc(NC(=O)C4CCCCC4)cc3C(=O)N2C)O1	.	.	2	.
C[C@H](NC(=O)[C@H]1[C@H](CO)[C@H]2Cn3c(cccc3=O)[C@@H]1N2Cc1ccccc1)c1ccccc1	.	.	1	.
COC(=O)c1ccc2c(=O)n(Cc3ccco3)c(SCC(=O)Nc3ccc(C)c(Cl)c3)nc2c1	-3	-1	1	15
COc1cccc(N2C(=O)CC(NNc3nc4ccccc4s3)C2=O)c1 (configuration not stated)	39	69*	.	6
CCOc1ccc(CN(C(=O)c2cc3ccccc3oc2=O)C2CCS(=O)(=O)C2)cc1 (configuration not stated)	1	13	76*	12
CCOC(=O)c1cn[nH]c1NC(=S)Nc1ccc(OC)cc1	-54*	-63	.	4
CC(NC(=O)c1ccco1)c1nc(-c2ccccc2)no1 (configuration not stated)	-2	-1	3	19
C[C@H]1CN([C@@H](C)CO)C(=O)c2cccc(NC(=O)Nc3ccccc3)c2O[C@H]1CN(C)C(=O)Nc1ccc2c(c1)OCO2	.	.	10	.
Cc1noc(C)c1NC(=O)Nc1ccc2c(c1)CC(=O)N([C@H](C)CO)C[C@@H](C)[C@H](CN(C)CC1CC1)O2	.	.	-1	.
